Source: ChEMBL document CHEMBL4513216, “Probing the Open Global Health Chemical Diversity Library for Multistage-Active Starting Points for Next-Generation Antimalarials” (ACS Infect Dis, 2020)
About 2,700 (4%) of roughly 68,000 compounds showed an effect of 50% or more. The sample holds strong results, similar compounds and a random draw of the others, so the mix is not that of the screen.

These compounds were tested on Plasmodium berghei (assay: Screen against P. berghei liver stage (PbLuc), transformed with Luciferase, at 2uM). Conditions: tested at 2 uM.
Type: functional, HepG2

Row | SMILES | INHIBITION [%]
1 | CCNC(=O)NC1CCN(c2ccc(S(=O)(=O)CC)cc2)CC1 | -6.38
2 | CC(C)C1CN(C(=O)c2ccc3nccnc3c2)CCS1 (stereo unspecified) | 43.29
3 | COc1cccc(CC(=O)N2CCc3ncnc(C)c3CC2)c1 | 19.49
4 | CC(C)=CCN1C[C@@H]2CC[C@H]1CN(S(=O)(=O)c1cccnc1)C2 | 54.75
5 | c1ccc(Cc2nc(CNC3CCOC4(CCOCC4)C3)no2)cc1 (stereo unspecified) | 1.06
6 | CS(=O)(=O)CCNCc1ccc(OCc2ccncc2)cc1 | -117.21
7 | COCC(=O)N(CCC(=O)OC)CC1CCCO1 (stereo unspecified) | 10.4
8 | c1ccc2oc(CCCN3CCOC(Cn4cccn4)C3)nc2c1 (stereo unspecified) | 14.11
9 | Cc1cccc(O[C@H]2COCCN(Cc3sc(C)nc3C)C2)n1 | 17.64
10 | CC(=O)N1CCN(c2nc3c(cnn3C(C)(C)C)c(=O)[nH]2)CC1 | -12.08
11 | CN(C)C[C@H]1C[C@@H]2CN(C(=O)c3ccco3)C[C@@H]2O1 | 10.49
12 | CN(Cc1ccco1)Cc1cnc2n1CCN(c1ccccn1)CC2 | -18.6
13 | Clc1ccccc1OC1CN(CC2CCOC2)C1 (stereo unspecified) | -14.36
14 | O=C(c1cnc(C2CC2)s1)N1CCCCC1Cn1cccn1 (stereo unspecified) | 21.31
15 | Cc1cncc(C(=O)N2Cc3ccccc3C3(CCN(C)CC3)C2)c1 | 5.28
16 | CCOCC1c2c(ncn2C)CCN1C(=O)c1cnc(C)cn1 (stereo unspecified) | -6.19
17 | O=C(c1cccs1)N1CC[C@H]2C[C@@H](c3nnc(C4CC4)o3)O[C@@H]2C1 | 31.41
18 | Cc1nc(CN2CCCC(NCc3ccsc3)C2)no1 (stereo unspecified) | 20.28
19 | O=C(c1ccc(Cl)cc1)N1CCC(N2CCCNC2=O)CC1 | 27.54
20 | Cc1nnc(SCC(=O)N2CCc3[nH]nc(C4CCC4)c3C2)o1 | 22.34
21 | CSCC(=O)N1CCC(Oc2cccc(C)c2)CC1 | 10.91
22 | Cc1cccc(CCC(=O)Nc2ccnn2C2CCS(=O)(=O)C2)c1 (stereo unspecified) | 62.13

Row | SMILES | INHIBITION [%]
23 | CCc1nnc(NC(=O)c2ccc(C3CCCN3CC(C)C)s2)s1 (stereo unspecified) | 52.98
24 | CC(NCCN1CCN(C(=O)C2CCCC2)CC1)c1ccccn1 (stereo unspecified) | -21.99
25 | COC[C@@]12CCO[C@@H]1CCN(C(=O)COc1ccc(C)cc1)C2 | -42.87
26 | CN1C(=O)CCC12CCC(NCc1ccsc1)CC2 (stereo unspecified) | 51.81
27 | O=C(NCC1CCS(=O)(=O)C1)c1ccc(NC(=O)c2ccco2)cc1 (stereo unspecified) | -19.02
28 | CC(C)(CNC(=O)Nc1nccs1)N1CCOCC1 | 64.2
29 | COCCc1noc(CNC(C)(CO)C2CCCCC2)n1 (stereo unspecified) | 65.79
30 | CCOCc1nnc(NCc2cccnc2)o1 | 54.29
31 | Cc1cc(-c2ccccc2C(=O)O)nc(C2CCCCN2C)n1 (stereo unspecified) | 11.52
32 | Cc1nc(-c2c(-c3ccccc3)ncn2CCCN2CCOCC2)c[nH]1 | 64.9
33 | O=C(NC1CC1)c1cc(NC(=O)N2CCOCC2)ccc1Cl | 64.9
34 | O=C(CN1CCCCC1)Nc1cc(C(F)(F)F)ccc1-n1cccc1 | 18.54
35 | CC(Nc1ccc2c(c1)CCC2)c1nc(C2CC2)no1 (stereo unspecified) | 6.47
36 | CN(C)C[C@@H]1CN(C2CCN(c3ccc(Cl)cc3)CC2)C[C@@H]1CO | 63.46
37 | CC(C)OCc1ncn2c1CN(CC1CC1)CCC2 | -13.31
38 | O=c1cc(N2CCCC2)cnn1CC(F)F | 18.81
39 | COCCC(=O)N1C[C@@H]2CC[C@H]1CN(C1Cc3ccccc3C1)C2 | 28.97
40 | COCC(O)CN1CCC(NC(=O)c2cccc(C)c2)CC1 (stereo unspecified) | 2.32
41 | CC=C(C)C(=O)NS(=O)(=O)c1ccc(C(F)(F)F)cn1 | -31.15
42 | CCn1cc(-c2cc(-c3cc(CN(C)C)cs3)nc(N)c2C#N)c(C)n1 | 42.48
43 | CSc1nc(C)cc(N2CCC(c3ncc[nH]3)CC2)n1 | -69.92
44 | CNC(=O)c1cccnc1NCc1ccc(-n2cccn2)cc1 | -6.98

Row | SMILES | INHIBITION [%]
45 | Cc1nc(CO[C@@H]2CN(Cc3ccsc3)[C@@H]3COC[C@@H]32)cs1 | 24.43
46 | COc1ccnc(N2CCN(C(=O)c3csc(C)n3)CC2)n1 | -2.99
47 | O=C(Nc1cccc(CNCc2cccnc2)c1)C1CCCC1 | 14.53
48 | CCOc1ccc(NC(=O)N2CCOC(C(N)=O)C2)cc1Cl (stereo unspecified) | 51.4
49 | CCS(=O)(=O)N1CCC2(CN(c3cc(OC)ncn3)C2)C1 | 35.37
50 | CCn1nnc2c1C(COCCN(C)C)CN(S(C)(=O)=O)C2 (stereo unspecified) | 34.19
51 | Cc1cc(C(=O)N2CCCCC2c2nc3cc(F)ccc3[nH]2)no1 (stereo unspecified) | 33.92
52 | CCc1n[nH]c(C2CN(C(=O)c3cscn3)CCO2)n1 (stereo unspecified) | -34.61
53 | Cc1cccc(C(=O)N2CC(=O)N(c3ccccc3Cl)CC2C)n1 (stereo unspecified) | 6.75
54 | c1cncc(OCc2n[nH]c3c2CN(Cc2cccs2)C3)c1 | 14.94
55 | O=S(=O)(Cc1ccccc1)NCC1CCCN(Cc2cccs2)C1 (stereo unspecified) | 64.35
56 | CCS(=O)(=O)N1CCOC2(CCCN(c3cccc(C#N)c3)C2)C1 (stereo unspecified) | 56.76
57 | CC(C)NC(=O)C1CCc2nnc(CNC(=O)c3ccc(Cl)cc3Cl)n21 (stereo unspecified) | 5.75
58 | Cc1nc(C)n(CC2CCCCN2CC(=O)Nc2nnc(C)s2)n1 (stereo unspecified) | 19.97
59 | CCc1ncc(CN2CCN(c3cc(NC4CC4)nc(N)n3)CC2)cn1 | -18.65
60 | Cc1ccc(N2CCN(C(=O)CCc3n[nH]c(C)n3)CC2=O)cc1 | 19.75
61 | CCS(=O)(=O)c1ncc(CN(C)C)n1Cc1ccccc1 | -2.93
62 | O=C(C1CCCO1)N1CCC(n2cc(-c3ccsc3)nn2)CC1 (stereo unspecified) | 7.67
63 | COCCN1CCN(c2ccc(CN(C)C)cn2)CC1 | -0.85
64 | CC1(C)CN(Cc2csc(CS(C)(=O)=O)n2)Cc2ccccc21 | 52.98
65 | N#CC1(C(=O)N2CCCN(Cc3cscn3)CC2)CCCCC1 | 7.71
66 | Cc1ccnn1CCCNC(=O)C1CCN(S(C)(=O)=O)CC1 | -11.34
